Bioassay records from PubChem.
Compounds with a hit are over-represented: about 3.5% of the library has one in this group of screens.
MITF inh – MITF inhibitors, primary screen, biochemical, AlphaScreen, human. inhibition, % at 2.6 µM. actives 0.91% (n = 650,000). AlphaScreen MITF homodimerization, bead proximity signal. Microphthalmia-associated transcription factor (Homo sapiens), O75030; in the data active = inhibition above about 50%
FBW7 activator – FBW7 E3 ligase activators, primary screen, biochemical, AlphaScreen, human; F-box/WD repeat-containing protein 7 (Homo sapiens), Q969H0; AlphaScreen FBW7–phospho-cyclin E peptide binding, activator screen; normalized activity (activation), % at 26.1 µM; actives 0.13% (n = 650,000); in the data active = normalized activity above about 1.9%;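 note: purified mutant Fbw7 with reduced substrate affinity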
GPR151 ag – activators of human GPR151, primary screen, cell-based, PathHunter beta-arrestin, luminescence. actives 1% (n = 650,000). AID 1508602, 2020. G-protein coupled receptor 151 (Homo sapiens), Q8TDV0. activation, % at 11.2 µM. PathHunter beta-arrestin GPR151 cells; in the data active = activation above about 4.9%
Target sequence (Q8TDV0 whole entry, looked up): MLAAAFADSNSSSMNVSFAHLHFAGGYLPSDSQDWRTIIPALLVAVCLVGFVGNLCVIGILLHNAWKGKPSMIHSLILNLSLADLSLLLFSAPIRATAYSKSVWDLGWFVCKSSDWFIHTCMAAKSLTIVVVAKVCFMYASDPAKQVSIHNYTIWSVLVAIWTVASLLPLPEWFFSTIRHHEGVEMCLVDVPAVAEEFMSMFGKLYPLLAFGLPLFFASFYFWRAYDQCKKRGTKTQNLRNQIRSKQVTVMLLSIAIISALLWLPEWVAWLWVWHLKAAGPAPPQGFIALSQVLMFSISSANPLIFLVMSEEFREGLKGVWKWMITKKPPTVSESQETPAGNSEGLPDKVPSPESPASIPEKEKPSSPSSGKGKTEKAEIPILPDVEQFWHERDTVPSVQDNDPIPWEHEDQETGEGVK
TEAD-YAP inh – TEAD-YAP interaction inhibition, primary screen, TEAD-YAP interaction inhibitor project, luminescence, HEK-TIYL cells | AID 1259422, 2018 | actives 1.4% (n = 640,000) | TEAD-Gal4/YAP UAS-luciferase luminescence | inhibition, % at 9.12 µM; in the data active = inhibition above about 32%
MITF inh conf – MITF inhibitors, retest of hits, confirmation, biochemical, AlphaScreen, triplicate. shares compounds with MITF inh. AlphaScreen MITF homodimerization, biotin/His-MITF beads. inhibition, % at 2.6 µM. actives 16% (n = 4,700). AID 1259372, 2018;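 active = inhibition above a cutoff derived from the DMSO control wells, cut at about 28% in these data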;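 note: inhibitors lower the bead chemiluminescence by keeping MITF from dimerizing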
AlphaScreen DR – AlphaScreen optical interference compounds, dose response, counter-screen, biochemical, HTS | actives 6% (n = 480) | shares compounds with MITF inh | AlphaScreen optical interference counterscreen, cell-free | IC50, µM; call rule not given here
AlphaScreen intf2 – AlphaScreen optical interference compounds, counter-screen for MITF inhibitor project, biochemical, triplicate | inhibition, % at 2.6 µM | shares compounds with MITF inh | actives 7.6% (n = 4,700) | LysRS AlphaScreen counterscreen, signal interference | AID 1259376, 2018;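 active = inhibition above a cutoff derived from the DMSO control wells, cut at about 30% in these data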
Large screens that a line does not name were inactive (follow-up assays come after a bar, where shown).

CC1=NN(c2ccc(C(=O)O)c(N)c2)C(=O)C1	MITF inh 68 | MITF inh conf 54 | AlphaScreen DR inactive | AlphaScreen intf2 inactive
O=C(CN1CCN(Cc2ccccc2)CC1)c1ccc2cc[nH]c2c1	none
O=C(CCc1nc(-c2ccccc2F)no1)N1CCN(c2cccc(C(F)(F)F)c2)CC1	none
CCOc1c(O)ccc(/C=C2\C(=O)Nc3ccc(Br)cc32)c1[N+](=O)[O-]	MITF inh 65 | MITF inh conf inactive | AlphaScreen intf2 inactive
COc1cc(Nc2nc(SCC(=O)NCC3CCCO3)nc3ccccc23)cc(OC)c1 (configuration not stated)	MITF inh 60 | MITF inh conf inactive | AlphaScreen intf2 inactive
CC1=NN(c2cccc(C(=O)O)c2)C(=O)C1	MITF inh 60.0 | MITF inh conf inactive | AlphaScreen intf2 inactive
O=C(CCc1ccccc1)NC(=S)Nc1ccc2c(c1)C(=O)OC2	MITF inh 80 | MITF inh conf inactive | AlphaScreen intf2 inactive
CC1CN(CCOc2ccc(Cl)cc2Cl)CC(C)O1 (configuration not stated)	none
Cc1cc(C)n(CCNC(=O)COc2ccc(-c3cccs3)cc2CN2CCCC2)n1	none
CC1CCCC(N2CCN(C(=O)c3cccc(Cl)c3)CC2)C1 (configuration not stated)	MITF inh 51 | MITF inh conf inactive | AlphaScreen intf2 inactive
COc1cccc(C(=O)CN(C(=O)c2ccc(Cl)cc2Cl)N2C(=O)CCCC2=O)c1	none
c1cnc2ccc(Nc3nc(NC4CC4)c4ncn(-c5ccsc5)c4n3)cc2c1	none
CCN1CCN(CCCOc2ccccc2[N+](=O)[O-])CC1	MITF inh 74 | MITF inh conf inactive | AlphaScreen intf2 inactive
CCCN(CCO)Cc1ccccc1C(F)(F)F	MITF inh 51.1 | MITF inh conf inactive | AlphaScreen intf2 inactive
O=S(=O)(c1ccc(F)cc1)N1CCN(Cc2ccncc2)CC1	MITF inh 73 | MITF inh conf inactive | AlphaScreen intf2 inactive
COc1cccc(C2C(C(N)=O)=C(C)Nc3nc(-c4cccc(Cl)c4)nn32)c1OC (configuration not stated)	none
CSc1ccc(C(=O)O)s1	MITF inh 75 | MITF inh conf 35 | AlphaScreen DR inactive | AlphaScreen intf2 inactive
O=C(Cn1ncc2c(Cl)cccc21)NCCc1ccccc1	none
O=C(CCn1c(=O)[nH]c2ccccc2c1=O)N1CCc2ccccc21	none
COC(=O)c1ccc(CN(c2ccccc2)S(=O)(=O)c2ccccc2)cc1	none
O=C(OC1CCCC1=O)c1ccc(S(=O)(=O)N2CCCCC2)cc1 (configuration not stated)	MITF inh 74 | MITF inh conf 65 | AlphaScreen DR inactive | AlphaScreen intf2 inactive
O=C(/C=C1\NCCN\C1=C/C(=O)c1ccccc1)c1ccccc1	none
COc1ccc(CCNC(=O)c2ccccc2N(Cc2ccccc2)S(=O)(=O)c2ccc(C)cc2)cc1OC	none
Cc1cccc(CN2CCN(CC3CC=CCC3)CC2)c1 (configuration not stated)	MITF inh 67.0 | MITF inh conf inactive | AlphaScreen intf2 inactive
CCCS(=O)(=O)N1CCN(Cc2nc3ccc(OC)cc3[nH]2)CC1	MITF inh 66 | MITF inh conf inactive | AlphaScreen intf2 inactive
CCOC(=O)C1=CN(C)C=C(C(=O)OCC)C1c1cccs1	none
c1cnn(-c2ccnc(Nc3ccc(N4CCOCC4)cc3)c2)c1	none
O=C(c1cnn(-c2ccccc2)n1)N1CCC(Cn2cnc3ccccc32)CC1	MITF inh 58 | MITF inh conf inactive | AlphaScreen intf2 inactive
CCCCN1C(=O)NC2NC(=O)NC21 (configuration not stated)	MITF inh 94.3 | MITF inh conf 85.8 | AlphaScreen intf2 54.3
Cc1ccc(OCCN2CCC(C)CC2)c([N+](=O)[O-])c1	MITF inh 64 | MITF inh conf inactive | AlphaScreen intf2 inactive
CCCN1CCc2nnc(C(C)NC(=O)CCc3ccccc3)n2CC1 (configuration not stated)	none
Cc1cccc(NC(=O)C2C3C=CC4(O3)C2C(=O)N(CCc2ccc(Cl)cc2)C4C(=O)NC2CCCCC2C)c1 (configuration not stated)	none
COc1ccc(OC)c(C(=O)C(C)=O)c1	none
CC1CN(CCOc2ccc3ccccc3c2)CC(C)O1 (configuration not stated)	none
N/C(=N\S(=O)(=O)c1ccc(Cl)cc1)c1ccccc1	none
CCc1ccc(CN2CCN(Cc3cc(OC)ccc3OC)CC2)cc1	MITF inh 65.5 | MITF inh conf inactive | AlphaScreen intf2 inactive
Cc1cccc(C(=O)NCc2nnc(SCC(=O)Nc3cccc(F)c3)n2C)c1	none
CCOc1ccc(C(=O)NC(=S)Nc2ccc(S(N)(=O)=O)cc2)cc1	MITF inh 53 | MITF inh conf inactive | AlphaScreen intf2 inactive
Cc1cc(OC(=O)c2cccc([N+](=O)[O-])c2)ccc1N1C(=O)CCC1=O	MITF inh 69.7 | MITF inh conf inactive | AlphaScreen intf2 inactive
N#Cc1nc(N2CCCCC2)nc(N2CCCCC2)n1	none
O=C(NNC(=O)c1cc(-c2ccco2)nc2ccccc12)NC1CCCCC1	MITF inh 87 | MITF inh conf 91 | AlphaScreen DR inactive | AlphaScreen intf2 inactive
S=c1[nH]nc(CN2CCSCC2)n1-c1cccc(Cl)c1	MITF inh 62 | MITF inh conf inactive | AlphaScreen intf2 inactive
CN(C)CCCNc1ncnc2sccc12	MITF inh 73 | MITF inh conf inactive | AlphaScreen intf2 inactive
Cc1c(N2C(=O)CS/C2=N\N=C2/C(=O)Nc3ccccc32)c(=O)n(-c2ccccc2)n1C	none
CCCN1CCC(NCc2ccccc2C(F)(F)F)CC1	MITF inh 54.7 | MITF inh conf inactive | AlphaScreen intf2 inactive
Cc1ccc(C(C)C)c(Oc2cc(NC(=O)c3cnn4c(C(F)(F)F)cc(-c5ccc(Br)cc5)nc34)cc([N+](=O)[O-])c2)c1	none
Cc1ccc(S(=O)(=O)C2(C(=O)NCCc3ccccc3)CC2)cc1	none
C=CCc1cc(C)ccc1OCCCCn1ccnc1	MITF inh 74 | MITF inh conf 35 | AlphaScreen DR inactive | AlphaScreen intf2 inactive
CCN(CC(=O)Nc1cccc(OC)c1)CC(=O)Nc1ccc(C)cc1Cl	MITF inh 62 | MITF inh conf inactive | AlphaScreen intf2 inactive
Cc1ccc2nc(-c3ccc(NC(=O)c4cccc(C(F)(F)F)c4)cc3)sc2c1	none
O=[N+]([O-])c1ccc(CN2CCN(C/C=C/c3ccccc3)CC2)o1	MITF inh 65 | MITF inh conf inactive | AlphaScreen intf2 inactive
